Several values for one entry are separate records, joined by “and”; a condition that tells them apart may be missing. Identical values can stand only once. Results filed as inconclusive are left out. Entries that show only a call come without a potency. A number with no mark means an inactive call. Activity calls are given as the source filed them. Calls come from the whole dose curve; as a rule, active = well fitted inhibition curve with a large enough effect in the repeat runs; inconclusive = weak or mixed curves; inactive = no such curve, though single readings can be large or run the other way.
What follows are molecules tested against Cytochrome P450 2C9 (Homo sapiens) (UniProt P11712) (assay: Cytochrome P450 Family 2 Subfamily C Member 9 (CYP2C9) small molecule antagonists: luciferase reporter qHTS assay (AID 1671198; note: nearly all actives have a fitted effect of over 50% in size)). Details: P450-Glo CYP2C9 enzyme assay, luciferin luminescence; series mostly up to 115 µM.
Method in brief: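 P450-Glo proluciferin substrate with CYP2C9 enzyme; 10 min RT preincubation, then NADPH regeneration 1 h at 37C; luciferin detection reagent 20 min RT, luminescence in relative luminescence units.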
Potency is the fitted concentration of half-maximal effect.

Cytochrome P450 2C9 (Homo sapiens), sequence (P11712 whole entry, looked up): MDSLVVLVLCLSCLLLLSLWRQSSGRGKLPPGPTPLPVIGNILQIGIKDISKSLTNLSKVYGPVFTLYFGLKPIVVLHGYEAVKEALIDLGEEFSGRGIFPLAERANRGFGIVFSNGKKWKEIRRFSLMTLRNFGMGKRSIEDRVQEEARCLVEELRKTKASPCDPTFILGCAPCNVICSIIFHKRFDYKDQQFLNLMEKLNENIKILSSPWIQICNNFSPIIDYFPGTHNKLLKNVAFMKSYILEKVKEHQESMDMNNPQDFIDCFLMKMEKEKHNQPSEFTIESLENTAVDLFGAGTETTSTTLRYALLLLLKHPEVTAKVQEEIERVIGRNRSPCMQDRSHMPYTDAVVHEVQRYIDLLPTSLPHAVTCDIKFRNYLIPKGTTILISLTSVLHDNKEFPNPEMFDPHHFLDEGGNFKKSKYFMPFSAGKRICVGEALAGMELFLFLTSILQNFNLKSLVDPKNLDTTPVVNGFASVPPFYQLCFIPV

| SMILES | Potency | activity change, negative = inhibition |
| --- | --- | --- |
| CC(=O)N(CC(O)CO)c1c(I)c(C(=O)NCCO)c(I)c(C(=O)NCC(O)CO)c1I (stereo not given) | inactive | – |
| NC(=O)COCCN1CCN(C(c2ccccc2)c2ccc(Cl)cc2)CC1 (stereo not given) | inactive | – |
| CC(=O)CC(C)(C)C1CCCCC1 | inactive | – |
| C[C@H](NC(CCc1ccccc1)C(=O)O)C(=O)N1CCC[C@H]1C(=O)O (stereo not given in full) | inactive | – |
| CCC(=O)OC(C)c1ccccc1 (stereo not given) | inactive | – |
| OC[C@]1(O)OC[C@@H](O)[C@H](O)[C@@H]1O | inactive | – |
| CC1=CC(C)C(C=O)CC1 (stereo not given) | inactive | – |
| CCc1ccc(O)c(OC)c1 | inactive | – |
| CN1C(=O)N(C)C(O)C1O (stereo not given) | inactive | – |
| COC(=O)CC(C)=O | inactive | – |
| CC/C=C\CC/C=C/CO | inactive | – |
| CCCCCCCCCCCCCCCCC | inactive | – |
| CO[C@]12C[C@@H](COC(=O)c3cncc(Br)c3)CN(C)[C@@H]1Cc1cn(C)c3cccc2c13 | inactive | – |
| CC(C)(c1ccc(O)cc1)c1ccc(O)cc1 | 35.2 µM (active) and 28.8 µM (active) | – |
| COC(=O)NN | inactive | – |
| O=C(O)c1ccccc1OP(=O)(O)O | inactive | – |
| CCCCCCCCCCCCCC=O | – | -9.33% [at 10.5 µM] |
| O=C1CCCN1C1CCCCC1 | inactive | – |
| NCCCNCCSP(=O)(O)O | – | 10.3% [at 10.5 µM] |
| Cc1ccc(Cl)cc1Cl | inactive | – |
| CCC(C)C1CCCCC1=O (stereo not given) | inactive | – |
| CN1CCCC1 | inactive | – |
| CCOC(=O)c1ccc(C)cc1 | inactive | – |
| COC(=O)c1cc(C(=O)OC)cc(S(=O)(=O)O)c1 | inactive | – |
| C=C[Si](OC(=C)C)(OC(=C)C)OC(=C)C | inactive | – |

Source: PubChem BioAssay (Tox21)
